Some test systems named below: SR leukemia; RPMI-8226 leukemia; OVCAR-8 ovarian; OVCAR-5 ovarian; OVCAR-4 ovarian; SK-OV-3 ovarian; IGROV1 ovarian; OVCAR-3 ovarian; HS 578T breast; NCI/ADR-RES ovarian.
Test in all cases: NCI-60 one-dose screen, 48 h (100 = growth as untreated, 0 = no growth, -100 = all killed)
Holding throughout (settings): 10 µM unless noted

Consider eleven compounds from PubChem BioAssay (NCI).

Compounds without any hit were thinned out: in the full panel of roughly 83,000, 20% have a hit.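 Note: values are percent growth. 100 is the growth of untreated cells, values between 100 and 0 indicate rising inhibition; between -100 and 0 indicates cell death.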 Unmarked numbers belong to inactive results. Calls of active or inactive are those of the source. How the source made its calls: active means growth percent below 10; inactive means the rest.

With `O=c1ccc(-c2nc(N3CCOCC3)c3ccccc3n2)c[nH]1`, the growth with SR leukemia is 100%; in the assay with RPMI-8226 leukemia it was 101%; in the assay on OVCAR-8 ovarian it was 110%; in the assay with OVCAR-5 ovarian it was 83.2%; with OVCAR-4 ovarian, 94.2%; in the assay with SK-OV-3 ovarian, 105%. The growth with IGROV1 ovarian is 107%; with OVCAR-3 ovarian, 101%; with HS 578T breast, 62.5%; in the assay on NCI/ADR-RES ovarian, 96.9%.

Turning to `O=c1[nH]nc(-c2ccccc2)c2sc3ncc(-c4ccc(Br)cc4)n3c12`, the growth in the assay with SR leukemia was 26.1%; with RPMI-8226 leukemia, 12.4%; in the assay on OVCAR-8 ovarian, 46.5%; in the assay with OVCAR-5 ovarian it was 90.4%; in the assay with OVCAR-4 ovarian, 85.5%; with SK-OV-3 ovarian, 70.6%. Also, the growth was 40.4% in the assay with IGROV1 ovarian, 0.339% (active) in the assay on OVCAR-3 ovarian, 32.4% in the assay with HS 578T breast and 98.2% in the assay with NCI/ADR-RES ovarian.

For `CCN(CC)c1ccc(/C=N/NC(=O)CSc2nc3ccccc3c(=O)n2CCc2ccc(S(N)(=O)=O)cc2)c(O)c1`, the growth was 13.8% in the assay with SR leukemia; -31.5% (active) in the assay with RPMI-8226 leukemia; 8.51% (active) in the assay on OVCAR-8 ovarian; 47.7% in the assay on OVCAR-5 ovarian; 19.7% with OVCAR-4 ovarian; 41.1% in the assay on SK-OV-3 ovarian. Moreover, the growth in the assay on IGROV1 ovarian is 13.7%; in the assay on OVCAR-3 ovarian it was 1.89% (active); with HS 578T breast it was 46.3%; in the assay on NCI/ADR-RES ovarian, 82.6%.

For the compound `O=C(Cc1ccc(/C=C/C(=O)c2ncc[nH]2)cc1)Nc1ccc(Cl)cc1`, the growth in the assay with SR leukemia is 0.986% (active); with RPMI-8226 leukemia, -29.2% (active); in the assay on OVCAR-8 ovarian it was -6.61% (active); in the assay with OVCAR-5 ovarian, 41.7%; in the assay with OVCAR-4 ovarian it was 37.5%; in the assay on SK-OV-3 ovarian, 64.3%. The growth is 27.9% in the assay with IGROV1 ovarian, -4.9% (active) in the assay with OVCAR-3 ovarian, 5.07% (active) in the assay with HS 578T breast and 19.5% with NCI/ADR-RES ovarian.

Turning to `COc1c(Cl)c2c(c(OC)c1OC)-c1ccc(SC)c(=O)cc1[C@@H](NC(=O)OCC(F)(F)F)CC2`, the growth is -0.191% (active) with SR leukemia; 2.59% (active) in the assay with RPMI-8226 leukemia; 20% with OVCAR-8 ovarian; 35% with OVCAR-5 ovarian; 39.6% in the assay with OVCAR-4 ovarian; 48.2% in the assay with SK-OV-3 ovarian. Also, the growth with IGROV1 ovarian is 13.5%; in the assay with OVCAR-3 ovarian, -14.2% (active); in the assay with HS 578T breast, 12.1%; in the assay on NCI/ADR-RES ovarian, 14.6%.

For `O=C1c2ccccc2C(=O)c2c([N+](=O)[O-])ccc(Cl)c21`, the growth is 54% in the assay with SR leukemia; 81.8% with RPMI-8226 leukemia; 75.2% in the assay on OVCAR-8 ovarian; 135% in the assay on OVCAR-5 ovarian; 62.2% with OVCAR-4 ovarian; 112% in the assay on SK-OV-3 ovarian. For the same compound, the growth in the assay with IGROV1 ovarian was 71.5%; in the assay on OVCAR-3 ovarian, 57.1%; in the assay on HS 578T breast, 98.8%; in the assay on NCI/ADR-RES ovarian, 92.4%.

Turning to `N#CC1C(C#N)C2c3ccccc3C=CN2C1C(=O)c1ccc(Br)cc1` (stereo not given), the growth in the assay with SR leukemia is 99.9%; with RPMI-8226 leukemia, 110%; with OVCAR-8 ovarian it was 94.9%; in the assay with OVCAR-5 ovarian it was 98%; with OVCAR-4 ovarian it was 54.3%; with SK-OV-3 ovarian, 108%. Further, the growth with IGROV1 ovarian was 102%; in the assay with OVCAR-3 ovarian it was 109%; in the assay with HS 578T breast, 103%; in the assay on NCI/ADR-RES ovarian, 94.7%.

In the case of `Clc1ccc(-c2ccc(CNCC3CCNCC3)o2)c(-c2ccccc2)c1`, the growth in the assay on SR leukemia was -60.9% (active); in the assay on RPMI-8226 leukemia, -54.4% (active); with OVCAR-8 ovarian, -66.9% (active); in the assay with OVCAR-5 ovarian, -90.6% (active); in the assay on OVCAR-4 ovarian it was -38.2% (active); in the assay with SK-OV-3 ovarian, 45.4%. The growth in the assay on IGROV1 ovarian is -64% (active); with OVCAR-3 ovarian, -79.9% (active); in the assay on HS 578T breast, -49.8% (active); in the assay with NCI/ADR-RES ovarian, -32.5% (active).

`Cc1ccccc1NS(=O)(=O)c1cccc(C(=O)Nc2ccc(Br)cc2)c1`: the growth with SR leukemia was 45.2% [25 µM]; in the assay on RPMI-8226 leukemia, 33.6% [25 µM]; in the assay on OVCAR-8 ovarian it was 40.5% [25 µM]; in the assay on OVCAR-5 ovarian, 76.7% [25 µM]; in the assay with OVCAR-4 ovarian, 36.5% [25 µM]; in the assay on SK-OV-3 ovarian, 46.3% [25 µM]. Besides, the growth with IGROV1 ovarian is 40.5% [25 µM]; with OVCAR-3 ovarian it was 47.3% [25 µM]; in the assay on HS 578T breast, 59.1% [25 µM]; with NCI/ADR-RES ovarian, 19.1% [25 µM].

In the case of `CCN1C(=O)/C(=C/C(=O)OC)S/C1=N\NC(=O)c1cc2ccc1/C=C\c1ccc(cc1)/C=C\2`, the growth in the assay on SR leukemia was -13.4% (active); with RPMI-8226 leukemia, -14.3% (active); in the assay on OVCAR-8 ovarian, 92.6%; in the assay on OVCAR-5 ovarian, 100%; in the assay with OVCAR-4 ovarian, 89.6%; in the assay with SK-OV-3 ovarian, 125%. The growth is 88.4% with IGROV1 ovarian, 92.9% in the assay on OVCAR-3 ovarian, 99% in the assay on HS 578T breast and 86.5% in the assay with NCI/ADR-RES ovarian.

`CCCC/C=N/NC(=S)NCc1ccccc1`: the growth is 95% in the assay on SR leukemia; 97.6% in the assay on RPMI-8226 leukemia; 97.5% in the assay on OVCAR-8 ovarian; 92.7% in the assay on OVCAR-5 ovarian; 96.3% in the assay with OVCAR-4 ovarian; 88.9% with SK-OV-3 ovarian. Further, the growth in the assay with IGROV1 ovarian is 110%; in the assay with OVCAR-3 ovarian it was 104%; in the assay with HS 578T breast it was 95%; in the assay on NCI/ADR-RES ovarian, 104%.
